Activity calls are given as the source filed them. The calls were made as follows: active = hit-call score of the fitted dose curve at least 0.9, where 1 is the maximum; inactive = score below 0.9.

A short description of this assay: ATG_ERE_CIS: Attagene CIS-FACTORIAL HepG2 Assay for Estrogen Response Element (ERE) (AID 2282940). Particulars: HepG2 ERE cis-reporter, Attagene RNA transcript; actives raise or lower the signal. On the procedure:
ATG_CIS is a cell-based, multiplexed-readout assay that uses HepG2, a human liver cell line, with measurements taken at 24 hours after chemical dosing in a 24-well plate.ATG_ERE_CIS is one of 52 assay component(s) measured or calculated from the ATG_CIS assay. It is designed to make measurements of mRNA induction, a form of inducible reporter, as detected with fluorescence intensity signals by Reverse transcription polymerase chain reaction (RT-PCR) and Capillary electrophoresis technology.Data from the assay component ATG_ERE_CIS was analyzed into 1 assay endpoint. This assay endpoint, ATG_ERE_CIS, was analyzed with bidirectional fitting relative to DMSO as the negative control and baseline of activity. Using a type of inducible reporter, measures of mRNA for gain or loss-of-signal activity can be used to understand the reporter gene at the transcription factor-level as they relate to the gene ESR1. Furthermore, this assay endpoint can be referred to as a primary readout, because this assay has produced multiple assay endpoints where this one serves a reporter gene function. To generalize the intended target to other relatable targets, this assay endpoint is annotated to the nuclear receptor intended target family, where the subfamily is steroidal.
Human liver HepG2 cells are transiently transfected with multiple reporter transcription units (MRTUs) in 6-well plates using FuGene 6 reagent (Roche; 3 ml FuGene/1 mg DNA). The MRTU constructs are regulated by a cis-regulating element (promoter). […] A major difference between the CIS and TRANS system is that in CIS activities of endogenous TFs are measured, whereas the TRANS assay evaluates changes in activities of exogenous, chimeric NR-Gal4 proteins. […] At the end of 24 hour incubation, total RNA was isolated using TriZol reagent (Invitrogen). The isolated RNA is then reverse-transcribed using oligo(dT) primer and Mo-MLV reverse transcriptase (Invitrogen) with DNAse I (Ambion) treatment for 30 min. The one-tenth of the produced cDNA was amplified by PCR using Taq DNA polymerase (Invitrogen) and two reporter sequence-specific primers. The PCR products were fluorescently labeled by primer extension with 6-arboxyfluorescein (6-FAM) 5'-labeled reporter sequence-specific primer (2 min at 95 C, 20 s at 68 C and 10 min at 72 C) and these products were digested with 5U of HpaI (New England Biolabs) for 2h at 37 C. The fragments were purified using Qiaquick PCR columns (Qiagen), analyzed on an ABI 3130xL genetic analyzer (Applied Biosystems) with peak positions identified by using a set of X-rhodamine (ROX)-labeled MapMarker1000 molecular weight standards (BioVentures). The raw capillary electrophoresis data was processed using Attagraph software (Attagene).
Take `CCOc1ccc(N)cc1`: the molecule was classed as inactive.

`COCC(=O)N(c1c(C)cccc1C)[C@H](C)C(=O)OC`: the outcome was inactive.

As to `O=C(Cc1ccccc1)OCCc1ccccc1`, the call was inactive.

On to `CCCCCCCCCCCCBr`, for which the molecule was classed as inactive.

`Clc1cc(C(Cl)(Cl)Cl)cnc1Cl`: the result was inactive.

For `COC(F)(C(F)(F)C(F)(F)F)C(F)(C(F)(F)F)C(F)(F)F` (stereo not given), the call was inactive.

As for `N#Cc1cccnc1`, the result was inactive.

On to `O=[N+]([O-])c1c2ccccc2cc2ccccc12`, for which the half-maximal activity concentration (AC50) – broadly, the midpoint of the concentration-response curve, whichever way the signal moves – is 7.14 µM (active).

`Cc1ccc(OP(=O)(Oc2ccc(C)cc2C)Oc2ccc(C)cc2C)c(C)c1`: the AC50 was 5.48 µM (active).

For `CC(C)(C1CCC(O)CC1)C1CCC(O)CC1` (stereo not given), the AC50 was 20.4 µM (active).

Regarding `CC(c1ccccc1)(c1ccc(O)cc1)c1ccc(O)cc1`, the AC50 is 0.181 µM (active).

Regarding `CCNc1nc(NCC)nc(SC)n1`, the result was inactive.

Take `CN(N=O)c1ccc([N+](=O)[O-])cc1`: the outcome was inactive.

Regarding `NC(=O)CCl`, the outcome was inactive.

Turning to `N#Cc1ccccc1N`, the molecule was called inactive.

As to `Oc1cccc(-c2ccccc2)c1`, the AC50 is 6.35 µM (active).

On to `O=NN1CCCCCC1`, for which the call was inactive.

Regarding `O=S(=O)(F)C(F)(F)C(F)(F)C(F)(F)C(F)(F)F`, the call was inactive.

As for `C=CC(F)(C(F)(F)F)C(F)(F)C(F)(F)F` (stereo not given), the call was inactive.

Regarding `c1ccc2sc(SNC3CCCCC3)nc2c1`, the result was inactive.

For the molecule `CC(C)[C@@H](Nc1ccc(C(F)(F)F)cc1Cl)C(=O)OC(C#N)c1cccc(Oc2ccccc2)c1` (stereo not given in full), the molecule was classed as inactive.

For `Clc1ccc(C(Cl)(Cl)Cl)cn1`, the concentration at half-maximal activity (AC50) is 2.86 µM (active).

Consider `O=c1[nH]c2ccccc2n1C1CCN(CCCC(c2ccc(F)cc2)c2ccc(F)cc2)CC1`, for which the AC50 was 4.17 µM (active).

For `O=CCCl`, the call was inactive.

As to `O=C(Nc1ccc(Br)cc1)c1cc(Br)cc(Br)c1O`, the molecule was classed as inactive.

As for `CS(=O)(=O)c1ccc(C(=O)C2C(=O)CCCC2=O)c(Cl)c1COCC(F)(F)F`, the AC50 was 27.3 µM (active).

As to `Cc1cccc(C)c1NC(=O)CN1CCCC1=O`, the outcome was inactive.

On to `CCOP(=S)(OCC)Oc1ccc(Cl)cc1Cl`, for which the AC50 is 10.1 µM (active).

As for `Cc1cc(C(F)(C(F)(F)F)C(F)(F)F)ccc1NC(=O)c1cccc(I)c1C(=O)NC(C)(C)CS(C)(=O)=O`, the result was inactive.

With `CC(C)(COCC1CO1)COCC1CO1` (stereo not given), the molecule was classed as inactive.

On to `Cc1cc(C(C)(C)c2ccc(O)c(C)c2)ccc1O`, for which the AC50 is 0.265 µM (active).

`OC[C@@H](O)[C@H]1O[C@@H]2O[C@H](C(Cl)(Cl)Cl)O[C@@H]2[C@H]1O`: the molecule was classed as inactive.

In the case of `O=C1c2ccccc2C(=O)C1C(=O)C(c1ccccc1)c1ccc(Cl)cc1` (stereo not given), the result was inactive.

For `C=CCOC(F)(C(F)(F)F)C(F)(F)F`, the result was inactive.

For `Nc1c(Oc2ccccc2)cc(O)c2c1C(=O)c1ccccc1C2=O`, the result was inactive.

Take `C=C(C)C(=O)OCC(CC)CCCC` (stereo not given): the molecule was called inactive.

With `CCCSP(=S)(OCC)Oc1ccc(Cl)cc1Cl` (stereo not given), the AC50 was 10.3 µM (active).

For `CCC(C)(C#N)N=NC(C)(C#N)CC` (stereo not given), the molecule was called inactive.

In the case of `O=[N+]([O-])c1cccc2ccccc12`, the result was inactive.

Take `ClCc1ccccc1CCl`: the molecule was classed as inactive.

Source of the values: PubChem BioAssay (EPA / NIEHS).
